Screening results: PubChem, National Center for Advancing Translational Sciences (NCATS)
D2 PAM-1: Beta-Arrestin HTS for Positive Allosteric Modulators of the Human D2 Dopamine Receptor: Potentiators; D(2) dopamine receptor (Homo sapiens), P14416; DiscoveRx D2 beta-arrestin cells, luminescence, 90 min; 100% = 57 uM dopamine signal; potentiation, % (no concentration beside the values); 0.23% of 360,000 active; in the data active means potentiation above about 50%
Target sequence (P14416 whole entry, looked up): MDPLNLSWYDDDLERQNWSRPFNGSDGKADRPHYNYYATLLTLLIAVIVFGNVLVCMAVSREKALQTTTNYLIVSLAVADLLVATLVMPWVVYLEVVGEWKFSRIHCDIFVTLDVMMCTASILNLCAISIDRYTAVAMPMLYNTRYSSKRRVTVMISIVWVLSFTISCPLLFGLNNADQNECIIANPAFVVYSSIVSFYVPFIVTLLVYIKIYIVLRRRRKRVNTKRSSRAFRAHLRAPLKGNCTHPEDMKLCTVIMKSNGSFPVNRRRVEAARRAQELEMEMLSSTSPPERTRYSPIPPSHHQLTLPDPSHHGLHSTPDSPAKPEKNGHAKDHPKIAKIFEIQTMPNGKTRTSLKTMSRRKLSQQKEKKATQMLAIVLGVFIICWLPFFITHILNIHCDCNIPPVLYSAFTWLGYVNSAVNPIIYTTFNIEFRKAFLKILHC
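PathHunter beta-arrestin assay in DiscoveRx D2 cells. Compounds were added with an EC20 of dopamine (50 nM final) for 90 min at 37 deg C. Luminescence was read 1 h after detection reagent, with 57 uM dopamine as the EC100 control.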
D2 ag-1: Beta-Arrestin HTS for Positive Allosteric Modulators of the Human D2 Dopamine Receptor: Agonists; D(2) dopamine receptor (Homo sapiens), P14416; DiscoveRx PathHunter D2 beta-arrestin, luminescence, 90 min; 100% = 57 uM dopamine signal; activation, % (concentration not given with the values); 0.084% of 360,000 active; AID 624465, 2012; in the data active means activation above about 40%
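DiscoveRx PathHunter D2 beta-arrestin cells (2,100/well) attached overnight, then compound-stimulated 90 min at 37 C in HBSS/10 mM HEPES/0.1% Tween-20 buffer; beta-galactosidase complementation read by luminescence after 1 h at ambient temperature. Dopamine 57 uM final (EC100) as control.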
D2 ag-2: HTS Assay for Allosteric Agonists of the Human D2 Dopamine Receptor: Primary Screen for Agonists | D(2) dopamine receptor (Homo sapiens), P14416 | HEK293 T-REx D2 cells, calcium flux agonist mode | activation, % at 2 µM | 0.53% of 340,000 active | AID 485358, 2010;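 active means activation over 3 SD above normal in the single-dose calcium agonist read, cut at about 30% in these data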; further: 0% is about no effect
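Tetracycline-induced HEK293 Trex cells with D2 receptor force-coupled to calcium signaling, plated overnight at 30 C and loaded with no-wash calcium dye. Calcium flux read kinetically for 180 s after compound addition; responses flag agonists.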
D2 antagonist: HTS Assay for Allosteric Antagonists of the Human D2 Dopamine Receptor: Primary Screen for Antagonists; D(2) dopamine receptor (Homo sapiens), P14416; HEK293 TREx D2 cells, calcium flux, dopamine EC80; inhibition, % at 10 µM; 2% of 340,000 active; AID 485344, 2010; in the data active means inhibition above about 30%; inactive means below that, where a call was filed; further: 0% is about no effect
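In this primary screen, negative modulation is detected by tracking calcium flux after an EC80 dopamine challenge in inducible HEK293 T-REx D2 cells preexposed to test compound for 180 s.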
D2 PAM-2: HTS Assay for Positive Allosteric Modulators of the Human D2 Dopamine Receptor: Primary Screen for Potentiators. D(2) dopamine receptor (Homo sapiens), P14416. HEK293 T-REx D2, calcium flux, EC20 dopamine potentiation. potentiation, % at 10 µM. 0.34% of 340,000 active. AID 485347, 2010;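 active means potentiation over 3 SD above the plate norm, cut at about 30% in these data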; further: 0% is about no effect
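Cells plated with tetracycline inducer and held overnight at 30 C; calcium dye loaded 30–90 min at room temperature; baseline taken, compound added and read 180 s; EC20 dopamine then added and read 180 s.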
LDHA block: qHTS assay for inhibitors of human lactate dehydrogenase | purified LDHA, NADH/diaphorase-resazurin fluorescence; active compounds read low | 0.15% of 480,000 active | AID 1347041, 2019 | activity change, % (values are at about 110 or 230 µM); in the data active means activity change below about -30%;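 further: plate controls were DMSO wells for no effect and wells without enzyme for full effect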
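Resorufin fluorescence (ex540/em590), read at 0 and 20 min after diaphorase/resazurin addition, reports the NADH left after a 5 min room-temperature reaction of 2 nM human LDH5 with 0.06 mM NADH and 0.2 mM pyruvate.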
Starred values were filed as active, the others as inactive; / = no result shown; ! = not confirmed by another sample. An excerpt weighted towards active compounds, which were near 2.1% of everything screened.

SMILES	D2 PAM-1	D2 ag-1	D2 ag-2	D2 antagonist	D2 PAM-2	LDHA block
CNC(=S)N1N=C(c2ccc(OC)cc2)CC1c1ccc(Cl)cc1Cl (stereo not drawn)	0.4	0.6	0.2	15.2	-3.5	-5.9
CC(=O)c1cc2cc(O)ccc2o1	-9.0	-1.6	0.7	-9.9	-3.2	-0.9
CC1(C)Cc2c(c(N3CCOCC3)nc3sc(C#N)c(N)c23)CS1	2.7	-3.5	-0.3	38.1*	13.8	-2.6
Cc1ccc(-c2csc(N/N=C/c3ccco3)n2)c(C)c1	55.9*	11.9	0.5	0.5	1.8	1.0
CCNc1c(NC(=O)NCc2cccc(OC)c2)c(=O)oc2ccccc12	/	/	/	/	/	-14.6
O=C(Nc1c(C(=O)c2ccc3c(c2)OCCO3)oc2ccccc12)c1ccc(F)cc1	/	/	/	/	/	-0.8
N#Cc1ccsc1NC(=O)CN1C(=O)NC2(CCCC2)C1=O	/	/	0.3	40.5*	-20.3	/
Cc1cccn2c(=O)nc(SCC(=O)N3CCCCC3)nc12	3.4	2.4	-0.4	20.9	-4.0	0.7
C=CCN1C(=O)/C(=C\c2ccc(C)cc2)N=C1SCC(=O)NCCC	-14.6	-0.7	0.3	9.0	4.6	-5.5
Cc1ccc(C)c(C(=O)COC(=O)CCc2c[nH]c3ccccc23)c1	/	/	/	/	/	-6.3
O=C(O)c1cc(N/N=C/c2cccs2)ccc1Cl	/	/	0.3	6.1	-0.7	/
COc1ccc(Cl)cc1NC(=O)C1CC(c2ccccc2O)=NO1 (stereo not drawn)	-17.5	-0.6	-0.5	15.8	2.1	0.3
CCNc1nc(NCC)nc(N/N=C/c2ccc(O)c(O)c2)n1	7.6	13.6	-0.3	43.6*	2.3	7.6
CCOC(=O)c1c(C)n(C)c2ccc(OC)c(NC(=O)CCN3CCC(Cc4ccccc4)CC3)c12	-16.0	-3.1	0.5	90.8*	-32.4	-4.5
COc1ccc2c(c1)[nH]c1c(=O)n(/N=C/C3C(C)C=C(C)CC3C)c(=O)[nH]c12 (stereo not drawn)	7.7	-1.7	-0.7	29.4	/	-5.4
CC(C)Oc1ccc(-c2cc(C(=O)O)c3ccccc3n2)cc1	/	/	/	/	/	2.8
Cc1ccc(OCC(O)CN2CCc3ccccc3C2)c(C)c1 (stereo not drawn)	-20.0	-5.3	0.7	-31.5	-22.0	-0.4
O=C(O)c1cc(-c2ccccc2)nc2ccccc12	-4.4	-7.3	-1.4	40.3*!	0.2	-10.9
CCOC(=O)C1CCCN(c2oc(-c3ccc(F)cc3)nc2C#N)C1 (stereo not drawn)	6.2	-2.7	0.8	35.1*	2.3	-1.8
O=C(CCN1CCOCC1)NNC(=O)c1ccc([N+](=O)[O-])cc1[N+](=O)[O-]	58.9*	6.1	/	/	/	9.0
CCOc1ccc(NC(=O)CCC(=O)NNS(=O)(=O)c2ccccc2[N+](=O)[O-])cc1	-0.7	2.9	105.2*	11.2	3.6	5.9
CCOc1ccc(/C=C2/NC(=O)NC2=O)cc1I	/	/	/	/	/	-0.5
O=C(CCNS(=O)(=O)c1ccccc1)NCCCSc1ccccc1	-11.8	-4.1	-1.1	11.1	-1.2	-4.2
CCc1cc(C(=O)NNC(=O)CCl)sc1C	-7.7	5.5	-0.7	1.5	8.9	-0.3
O=c1[nH]c(S)nc2sc3c(c12)CCCC3	0.6	-7.4	-0.5	-4.4	6.3	-10.2
SMILES	D2 PAM-1	D2 ag-1	D2 ag-2	D2 antagonist	D2 PAM-2	LDHA block
O=C(C1COc2ccccc2O1)N1CCCCC1 (stereo not drawn)	-1.9	-1.2	-0.7	51.3*	-0.2	-6.2
Cc1ccc(/C=N/Nc2ccc(Cl)c(Cl)c2)c(C)c1	/	/	/	/	/	-17.1
COc1ccc([N+](=O)[O-])cc1NC(=S)NC(NC(=O)C(c1ccccc1)c1ccccc1)C(Cl)(Cl)Cl (stereo not drawn)	-23.2	1.4	-0.1	71.3*	-19.0	-8.5
CC(=O)N(c1ccccc1)c1nc(C)cc(C)c1C#N	-21.6	-3.5	1.4	35.3*	-3.9	-10.4
Cc1ccc(-c2cc(=O)c3cc(NC(=O)c4ccco4)ccc3o2)cc1	/	/	/	/	/	2.3
CCC(C)c1ccccc1NC(=O)COc1ncnc2ccc(Br)cc12 (stereo not drawn)	/	/	/	/	/	6.1
S=C1Cc2ccccc2C(c2ccc(Cl)cc2)N1 (stereo not drawn)	-4.5	1.3	-1.1	33.0*	-4.3	0.4
Oc1ccc(C2=NN(c3ccccc3)C(c3ccc(F)cc3)C2)cc1 (stereo not drawn)	-0.5	4.9	0.7	32.9*	3.9	3.5
CCOC(=O)c1ccc(Oc2c(C(F)(F)F)oc3cc(OC(=O)c4ccccc4)ccc3c2=O)cc1	/	/	/	/	/	8.7
CC(C)(C)c1ccc(OCc2nc(-c3ccccn3)no2)c(Br)c1	-20.5	0.4	0.3	38.3*	6.6	5.3
O=c1[nH]cnc2nc(-c3ccccc3)c(-c3ccccc3)nc12	-12.1	-2.4	0.3	-10.1	45.3*	1.4
Cc1cc(C)nc(/N=C(\N)Nc2ccc(OCc3ccccc3)cc2)n1	-5.2	-2.4	63.2*	69.8*	-13.3	-8.5
O=C(CC1S/C(=N/N=C/c2cccs2)NC1=O)Nc1ccc(Cl)c(Cl)c1 (stereo not drawn)	0.0	2.8	1.6	-2.9	8.6	1.1
O=C(NCCC(=O)N1CCN(c2ccccn2)CC1)c1ccc(Br)cc1	-9.0	-3.5	-1.0	57.6*	-13.6	-5.1
Cc1nc2c(-c3ccccc3)c(C)nn2c(C)c1CCC(=O)N1CCOCC1	-4.4	-0.4	0.5	-0.5	31.8*	-4.7
CN1CCN(Cc2nc(N)nc(Nc3ccc4c(c3)OCCO4)n2)CC1	-8.8	-0.1	1.1	-31.6	10.7	-2.2
CCCOc1cccc(C(=O)NCCNC(=O)c2ccco2)c1	0.6	-4.9	-0.8	57.0*	10.6	-1.3
CCOCC(=O)Nc1ccc(OCc2ccccc2)cc1	-0.9	-6.5	-0.5	0.9	1.4	-4.4
CCC(Sc1nc2cc(OC)c(OC)cc2c(=O)n1Cc1ccc(OC)cc1)C(=O)NCCOC (stereo not drawn)	-2.0	-2.4	-0.2	-0.8	31.0*!	-0.8
COC(=O)c1ccccc1NC(=O)c1cnn2c(C(F)F)cc(C3CC3)nc12	15.2	-0.7	-1.6	-26.7	32.7*	-2.7
CC(=O)Nc1sc2c(c1C(N)=O)CCN(Cc1ccccc1)C2	-19.3	-2.6	6.4	-17.9	-16.6	5.3
CCCN1CCN(C(=O)Nc2cccc(C(F)(F)F)c2)CC1	-15.2	-3.2	-1.2	51.6*	-11.2	-2.8
Cn1c(CCN2CCCCC2)nc2cc(NS(=O)(=O)c3ccc(Cl)cc3)ccc21	-35.6	-0.7	0.3	13.6	3.3	-11.3
Cc1cc(=O)n2nc(N3CCCC(C(=O)NCc4ccco4)C3)sc2n1 (stereo not drawn)	-6.3	1.0	0.6	36.3*	-6.6	-7.0
